JMJD2A Tudor inh: inhibitors of human JMJD2A Tudor domain. O75164. AlphaScreen JMJD2A-Tudor / H3K4me3 peptide binding. Potency, µM (series often up to 114 µM), inactives show at the highest dose activity change, negative = inhibition, hits mostly inhibitors. actives 4.4% (n = 390,000); further: on the % scale 0 is the no-effect control and ±100 the full control effect; nearly all actives have a fitted effect of over 50% in size
Target sequence (O75164 whole entry, looked up, the tested form may be a part): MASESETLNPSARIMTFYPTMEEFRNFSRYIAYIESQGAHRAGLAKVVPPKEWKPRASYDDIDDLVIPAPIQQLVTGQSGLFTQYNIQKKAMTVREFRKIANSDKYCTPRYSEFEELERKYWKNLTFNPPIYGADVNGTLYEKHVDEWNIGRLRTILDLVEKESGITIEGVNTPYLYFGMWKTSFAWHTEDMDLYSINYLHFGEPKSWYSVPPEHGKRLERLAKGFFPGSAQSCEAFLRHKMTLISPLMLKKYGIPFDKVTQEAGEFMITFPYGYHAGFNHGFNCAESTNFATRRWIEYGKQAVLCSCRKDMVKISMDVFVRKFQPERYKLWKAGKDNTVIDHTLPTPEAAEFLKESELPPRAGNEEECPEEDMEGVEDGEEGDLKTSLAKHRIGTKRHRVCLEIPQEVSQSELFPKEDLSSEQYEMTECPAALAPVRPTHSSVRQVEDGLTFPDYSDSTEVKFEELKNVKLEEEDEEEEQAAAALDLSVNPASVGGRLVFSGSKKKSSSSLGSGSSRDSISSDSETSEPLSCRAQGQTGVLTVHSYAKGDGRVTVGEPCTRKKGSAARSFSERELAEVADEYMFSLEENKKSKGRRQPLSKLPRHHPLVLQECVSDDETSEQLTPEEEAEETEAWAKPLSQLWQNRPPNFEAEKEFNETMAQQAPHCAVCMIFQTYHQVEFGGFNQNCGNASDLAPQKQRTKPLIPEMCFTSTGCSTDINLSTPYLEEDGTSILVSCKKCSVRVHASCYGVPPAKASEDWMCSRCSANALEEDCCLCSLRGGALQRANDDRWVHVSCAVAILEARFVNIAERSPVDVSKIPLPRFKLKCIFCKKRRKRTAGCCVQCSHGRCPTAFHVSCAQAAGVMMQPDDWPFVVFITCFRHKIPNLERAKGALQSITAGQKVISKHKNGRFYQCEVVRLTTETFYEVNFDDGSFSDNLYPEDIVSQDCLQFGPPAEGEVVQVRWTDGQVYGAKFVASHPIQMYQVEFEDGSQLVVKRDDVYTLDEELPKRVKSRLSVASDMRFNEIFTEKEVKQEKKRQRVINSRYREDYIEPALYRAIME
HP1b binding inh: HP1-beta chromodomain-methylated histone interaction inhibition. P83916. AlphaScreen HP1-beta / biotin-H3K9me3 peptide binding. Potency, µM (titrated, usually from 114 µM), for the others: top-dose activity change, negative = inhibition, usual class: inhibitors. actives 0.56% (n = 390,000). AID 540317; further: nearly all actives have a fitted effect of over 70% in size
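HP1-beta protein (50 nM final) preincubated 30 min at room temperature with biotinylated H3(1-18)K9me3 peptide (50 nM) in PBS pH 7.4, 0.01% Tween-20, then compound added for 30 min. AlphaScreen streptavidin donor/nickel chelate acceptor beads (10 ug/mL final), 30 min dark, luminescence read.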
Sfp PPTase inh: Sfp phosphopantetheinyl transferase inhibition; actives 3.5% (n = 310,000); Potency, µM, inactives show largest response in the series, negative = inhibition, hits mostly inhibitors; Biochemical Sfp PPTase activity, qHTS;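 further: the enzyme is Sfp with the accession as filed and its product quenches rhodamine fluorescence; 0% = enzyme reaction without inhibitor and -100% = no enzyme wells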
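Buffer: 50 mM Hepes-Na pH 7.6, 10 mM MgCl2, 0.01% Nonidet P-40, 0.01% BSA. Enzyme 15 nM, pre-exposed to compound 15 min; substrates then added and fluorescence change tracked over 30 min.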
PLK1 PBD inh: PLK1 (human) polo-box domain binding inhibition. P53350. Plk1 PBD binding of FITC phosphopeptide, fluorescence polarization. Potency, µM, inactives show max response, negative = inhibition, hits mostly inhibitors. actives 2.8% (n = 360,000). AID 720504; further: series mostly up to about 57 µM; on the % scale 0 is the no-effect control and ±100 the full control effect; nearly all actives have a fitted effect of over 65% in size
G9a block: inhibitors of human histone lysine methyltransferase G9a; Q96KQ7; G9a H3K9 monomethylation, AlphaScreen, 2 h; Potency, µM (highest dose often 102 µM), for the others: at the highest dose activity, negative = inhibition, usual class: inhibitors; actives 8.8% (n = 350,000); AID 504332; further: on the % scale 0 is the no-effect control and ±100 the full control effect; nearly all actives have a fitted effect of over 75% in size
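Using a bead-based AlphaScreen, monomethylated H3K9 product from 2 h room-temperature reactions (G9a 20 nM, peptide 500 nM, SAM 20 uM) was detected with 0.5 ug/mL rabbit anti-H3K9me1 antibody.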
BAZ2B block: BAZ2B (human) inhibition. Q9UIF8. AlphaScreen BAZ2B-H3K14Ac peptide displacement. Potency, µM (titrated, usually from 114 µM), inactives show at the top dose activity change, negative = inhibition, most hits filed as inhibitors. actives 4.4% (n = 360,000). AID 504333; further: on the % scale 0 is the no-effect control and ±100 the full control effect; nearly all actives have a fitted effect of over 60% in size
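Multi-concentration screen (max 110 uM) measuring displacement of acetylated histone H3 peptide from BAZ2B by AlphaScreen, using 50 nM protein, 50 nM peptide and 10 ug/mL streptavidin donor plus Ni-chelate acceptor beads.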
Starred values were filed as active, the others as inactive; ? = inconclusive; . = no result given; [ ] = remark or other dose. This is a sample that favours compounds with a hit; in the whole collection about 12% have one here. The call rests on the fitted dose curve; in most records, active means well fitted curve in the direction sought with a large enough effect; inconclusive means small, poorly fitted or top-dose-only effect, or another doubt; inactive means no such curve, though single readings can be large; an effect the other way counts as inactive or inconclusive. Potency means the concentration at half of the fitted maximal effect.

SMILES	JMJD2A Tudor inh	HP1b binding inh	Sfp PPTase inh	PLK1 PBD inh	G9a block	BAZ2B block
Clc1cc(Br)ccc1OCCOCCN1CCOCC1	7.08µM*	-22.2%	-23.9%	-1.1%	?	?
Clc1cccc(-n2cc(-c3ccccc3)c3c(NC4CCCC4)ncnc32)c1	5.2%	51.7%	.	.	4.4%[59 µM]	-2.9%
O=C(CN1CCN(Cc2ccc3c(c2)OCO3)CC1)Nc1ccc2[nH]c(=O)[nH]c2c1	-8.9%	13.0%	.	0.0%	.	.
Nc1c(N2CCCC2)cc(Cl)c2nonc12	?	-45.0%	-22.4%	21.2µM*	4.47µM*	-23.0%
O=C(NCCCCCCNC(=O)c1cncc(O)c1)c1cncc(O)c1	15.8µM*	16.1%	-15.5%	-4.6%	70.8µM*	50.1µM*
CCOc1ccc(OCC)c(NC(=O)C2CCN(S(=O)(=O)c3ccc4c(c3)CC(C)N4C(C)=O)CC2)c1 (centres undefined)	?	-3.6%	7.9%	29.9µM*	-3.3%[59 µM]	-8.5%
O=C(Cn1c(=O)n(Cc2ccc3c(c2)OCO3)c(=O)c2oc3ccccc3c21)Nc1ccccc1F	10.6%	47.3%	.	.	1.8%[59 µM]	-16.2%
CCCCSCCCNC(=O)CN1C(=O)c2cccnc2Oc2ccc(Cl)cc21	-11.6%	23.1%	.	.	-23.1%[59 µM]	-5.4%
O=C(NNS(=O)(=O)c1ccccc1[N+](=O)[O-])c1ccccc1Cl	-16.3%	40.4%	0.8%	0.3%	-5.5%	-10.2%
Cc1ccc(CCNC(=O)C2=CCN(S(=O)(=O)c3ccccc3)CC2)cc1	-3.8%	63.4%	15.3%	-10.7%	-11.7%[59 µM]	-9.8%
COc1ccc(NC(=O)C(=O)NCc2ccco2)c(OC)c1	-4.9%	34.6%	.	.	-4.8%[59 µM]	6.9%
CCCNC(=S)NNC(=O)c1cc(-c2cccnc2)nc2ccccc12	-19.1%	43.6%	13.0%	-3.4%	-5.7%[0.501 µM]	-4.7%
CCCCn1c(NC(=O)c2ccccc2Cl)c(C#N)c2nc3ccccc3nc21	19.4%	74.0%	6.9%	26.7µM*	32.6%[59 µM]	43.3%
S=c1[nH]nc(COc2ccccc2)n1/N=C/c1cccc(Br)c1	?	-5.3%	?	29.9µM*	8.91µM*	-28.9%
CCOc1ccc(NC(=O)c2sc3nc(C)nc(N4CCOCC4)c3c2C)cc1	-15.2%	-0.4%	-22.0%	-13.6%	19.3%	-6.5%
O=S(=O)(c1ccccc1)c1nc(-c2cccs2)oc1SCc1ccccc1Cl	8.9%	41.9%	.	.	-25.3%[59 µM]	-10.2%
Clc1ccc(-c2nnc(C34CC5CC(CC(C5)C3)C4)o2)cn1	-15.8%[11.4 µM]	-10.5%	11.5%	18.9µM*	22.7%[59 µM]	-0.6%
Cc1cccc(N2CC(C(=O)NCc3ccco3)CC2=O)c1C (centres undefined)	-11.5%	19.2%	.	-7.2%	10.4%[12.7 µM]	-21.1%
Cc1cc(Br)ccc1OCCn1ccnc1	4.47µM*	22.4µM*	8.7%	-8.2%	31.6µM*	50.1µM*
COc1ccc(C2/C=C\CC(NC(=O)OCC3c4ccccc4-c4ccccc43)CC(=O)N2Cc2ccccc2F)cc1 (centres undefined)	?	-11.5%	5.3%	29.9µM*	29.3%[59 µM]	.
O=C1NC(=O)/C(=C/c2ccc(-c3ccc(F)cc3O)o2)S1	.	.	.	.	21.2µM*	.
CC(C)c1ccc(NC(=O)c2ccc(NC(=O)CCS(=O)(=O)c3cccs3)cc2)cc1	-14.3%	15.5%	.	.	-4.4%[59 µM]	1.3%
COc1ccc(CCNC(=O)CSc2nc3ccccc3nc2Cc2ccc(C)cc2)cc1OC	-26.3%	7.5%	.	.	-8.8%[59 µM]	-10.3%
COc1ccc(C(=O)Nc2cc(C(F)(F)F)ccc2-n2cncn2)cc1	-5.5%	22.5%	6.2%	-5.1%	-2.9%	-1.2%
CCCOc1ccc(C2CC(=O)NC2=O)cc1 (centres undefined)	?	?	14.1%	21.2µM*	8.9%	-1.0%
O=C(Nc1cccc(Br)c1)c1cc(S(=O)(=O)N2CCOCC2)cs1	-6.2%	20.6%	9.2%	2.0%	.	-12.1%
COc1ccc(C(c2c(C)n(C)n(-c3ccccc3)c2=O)c2c(C)n(C)n(-c3ccccc3)c2=O)cc1	-0.7%	41.9%	12.5%	-0.2%	28.6%	-5.1%
O=C(Cn1c(NCCO)nc2ccccc21)N1CCN(Cc2ccccc2)CC1	-13.3%	12.0%	18.4%	3.8%	17.3%	3.3%
CC(=O)N1c2ccc(S(=O)(=O)N3CCCCCC3)cc2CC1C(=O)NCc1ccc(Cl)cc1 (centres undefined)	-16.2%	3.5%	.	.	1.1%[59 µM]	-4.1%
